Most compounds without a hit are left out; they make up all but 19% or so of the library.
DT40 TDP1 no CPT – qHTS for Inhibitors of human tyrosyl-DNA phosphodiesterase 1 (TDP1): qHTS in cells in absence of CPT. 420,000 tested, 15% active. DT40 Tdp1-/- hTDP1 cells, no CPT, ATP luminescence, 48 h. Potency, µM (top dose mostly 46.2 µM), inactives show at the highest dose activity change, negative = growth inhibition, actives largely listed as inhibitors; also: potency is read from the fitted curve at half-maximal effect; % is scaled to controls: 0 for no effect and ±100 for the full control effect; nearly all actives have a fitted effect of over 55% in size
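Cells were dispensed at 400 per well, compounds added by pin tool, plates incubated ≥48 hr at 37 °C, then CellTiter-Glo added for 30 min at room temperature before luminescence reading. Line: DT40 Tdp1-/- complemented with hTDP1; camptothecin omitted.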
IL-1B inflam inh – blocks inflammasome-driven IL-1 beta release. THP-1 LPS/ATP IL-1B secretion, AlphaLISA, 16 h; active compounds read low. activity change, % at 57.5 µM. 360,000 tested, 4.7% active. AID 743279; in the data active = activity change below about -50%; inconclusive = mostly about -30% to -49%; also: % is scaled to controls: 0 for no effect and ±100 for the full control effect
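THP-1 cells pretreated 1 hr with compounds (up to 57.5 uM final), then stimulated with LPS (250 ng/mL final) plus ATP (1.25 mM final); secreted IL-1B measured by AlphaLISA after 16 hr, decreased signal indicating inhibition.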
MCF10A rerep – induces DNA re-replication in MCF 10a normal breast cells; AID 624296; 350,000 tested, 2.9% active; Potency, µM (series often up to 46.1 µM), for inactives: at the highest dose activity, positive = re-replication, actives largely listed as activators; MCF 10A DNA re-replication, Hoechst nuclear intensity, 48 h; also: potency is read from the fitted curve at half-maximal effect; % of control where 0% means no effect; nearly all actives have a fitted effect of over 50% in size
SW480 rerep – DNA re-replication induction in SW480 cells | SW480 DNA re-replication, Hoechst DNA content imaging, 48 h | Potency, µM (series often up to 46.1 µM), inactives show top-dose re-replication activation, most hits filed as activators | 340,000 tested, 1.8% active | AID 624297; also: potency is read from the fitted curve at half-maximal effect; % of control where 0% means no effect; nearly all actives have a fitted effect of over 55% in size
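Hoechst fluorescence of nuclei (405 nm excitation, 500-530 nm emission) measured by plate-scanning imager after 48 hr compound exposure at 37 C; re-replication scored as increased number of nuclei with elevated intensity.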
BCR signal inh – chronic active BCR signaling inhibition | 340,000 tested, 0.05% active | AID 493014 | Potency, µM (highest dose often 46.1 µM), for inactives: at the top dose activity change, negative = inhibition, hits mostly inhibitors | ABC-DLBCL IkBa-CBG/CBR reporter, luminescence ratio, 4 h; active = well fitted inhibition curve with a large enough effect in the signal ratio, with a control signal flat, not every such curve was filed as active; inconclusive = small, poorly fitted or top-dose-only effect, or effect the other way, or a change in a side signal; the % refers to the signal ratio;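 also: potency is read from the fitted curve at half-maximal effect; plate controls were basal doxycycline-induced cells for no effect and cells given 10 µM MG132 for full effect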
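Doxycycline induced both beetle luciferases in TMD8 lymphoma cells; IKK-driven degradation limits the IkappaBalpha-fused green signal, while red luminescence normalises for cell number and nonspecific effects. Compounds tested up to 46 uM, 4 hrs.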
DT40 TDP1 CPT – DT40-hTDP1 cell growth loss with CPT; chicken DT40 Tdp1-/-;hTDP1 cells + 20 nM CPT, ATP luminescence, 48 h; Potency, µM (doses to about 46.2 µM), inactives show top-dose activity change, negative = growth inhibition, usual class: inhibitors; 420,000 tested, 12% active; AID 686979; also: potency is read from the fitted curve at half-maximal effect; % is scaled to controls: 0 for no effect and ±100 for the full control effect; nearly all actives have a fitted effect of over 55% in size
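Cell growth measured by CellTiter-Glo luminescence after a minimum 48 h, 37 C compound exposure with 20 nM CPT in Tdp1-knockout DT40 cells stably expressing hTDP1, seeded 400/well; qHTS titration format.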
* hit, by the source's call; u = inconclusive; x = no result shown; [ ] = remark or other dose. Unless noted, calls follow the shape of the dose curve; as a rule, active = well fitted curve in the direction sought with a large enough effect; inconclusive = small, poorly fitted or top-dose-only effect, or another doubt; inactive = no such curve, though single readings can be large; an effect the other way counts as inactive or inconclusive.

SMILES | DT40 TDP1 no CPT | IL-1B inflam inh | MCF10A rerep | SW480 rerep | BCR signal inh | DT40 TDP1 CPT
O=C1NC(=O)C2(Br)Nc3ccc(Br)cc3C(=O)C2N1 (centres undefined) | 0% | 0 | -2% | -4% | x | -12%
CCOC(CCNC(=O)c1cc(-c2cccs2)nc2ccccc12)OCC | u | 0 | 3% | -3% | u | 21µM*
Cc1ccc(-c2nc3cnccn3c2Nc2ccc(C(C)C)cc2)o1 | 10µM* | x | x | x | x | u
CC(OC(=O)C1=COCCO1)C(=O)NC1CCCCC1 (centres undefined) | 5% | -2 | x | x | x | -4%
CCOc1ccc(Nc2nnc(-n3nc(C)cc3C)c3ccccc23)cc1 | 2% | x | x | x | x | 4%
Cc1cnc(-c2nc3ccccc3n2C(C(=O)NC(C)(C)C)c2ccncc2)cn1 (centres undefined) | -16% | 1 | x | x | x | -13%
O=C(NCCSSCCNC(=O)c1ccccc1)c1ccccc1 | 16µM* | -68* | u | u | x | 18µM*
CC(=O)c1ccc(-c2nc3ccccc3n2C)o1 | u | -15 | 12% | -2% | u | u
Cc1ccccc1CNC(=O)C1CCN(S(=O)(=O)Cc2ccccc2)CC1 | 1% | x | x | x | x | 2%
CC1=C(C(=O)Nc2ccccc2C(F)(F)F)C(c2sccc2C)NC(=S)N1 (centres undefined) | 16µM* | -7 | u | u | 0% | 6.5µM*
Cc1ccc(C)c(N2CCN(C(=O)c3ccc(NC(=O)c4nsc5ccccc45)cc3)CC2)c1 | 18µM* | x | x | x | x | 21µM*
COc1ccc(C(=O)C2CCN(C(=S)NCCc3ccc(OC)c(OC)c3)CC2)cc1 | 12µM* | -10 | -21% | 0% | -2% | 16µM*
COc1ccc(NC(=O)C#Cc2ccccc2)cc1 | 10µM* | x | u | u | u | 21µM*
O=C(CC(c1ccccc1)c1ccccc1)Nc1ccc(Cl)cn1 | 18µM* | 6 | u | u | u | u
Cc1cccc2cc(CN(Cc3ccccc3)Cc3nnnn3Cc3ccccc3)c(=O)[nH]c12 | 13µM* | x | x | x | x | u
COc1c(C)c2c(c(O)c1C/C=C(\C)CCC(=O)OCCN1CCOCC1)C(=O)OC2 | 0.17µM* | x | x | x | x | 0.13µM*
COc1cc2c(cc1OC)n(CC(=O)c1cc(C)ccc1C)c(=O)n1nc(CCn3nc(C)cc3C)nc21 | -23% | x | x | x | -1% | 6%
CCN1C(=O)[C@@H]2[C@@H](c3ccc(-c4ccc(C(C)=O)cc4)c(OC)c3)N3CCCC[C@@]3(C(=O)OC)[C@@H]2C1=O | 15µM* | -4 | -17% | 2% | 0% | u
CN1CCN(c2ccc(S(=O)(=O)N3CCCCC3)cc2NC(=O)c2cccc([N+](=O)[O-])c2)CC1 | -21% | -4 | 4% | -6% | -3% | -23%
COc1ccc(-c2cc(=O)oc3cc(OC(C)C(=O)NCc4ccccn4)ccc23)cc1 (centres undefined) | u | -12 | 24% | 0% | -3% | 21µM*
CCCNc1nc(Nc2ccc(C)cc2)nc(N2CCCC2)n1 | 21µM* | -23 | u | 7% | u | 23µM*
CCN(CC)C(=O)c1ccc(S(=O)(=O)N2CCC(c3nc4ccccc4s3)CC2)cc1 | 10µM* | u | u | 0% | -4% | 7.3µM*
Cc1cc(C(=O)N2CCN(S(=O)(=O)c3ccccc3)CC2)c(C)o1 | u | -2 | 8% | u | -2% | 23µM*
CN(C)c1ccc(C=C(C#N)C(=O)c2ccccc2)cc1Br | -2% | -16 | x | x | x | -1%
COc1cccc(CN(C(=O)c2cccs2)C2CCS(=O)(=O)C2)c1 (centres undefined) | -16% | 5 | 1% | -6% | 0% | u
SMILES | DT40 TDP1 no CPT | IL-1B inflam inh | MCF10A rerep | SW480 rerep | BCR signal inh | DT40 TDP1 CPT
CC(=O)Oc1ccc([C@@H]2COc3c(ccc4c3C=CC(C)(C)O4)C2)c(OC(C)=O)c1 | u | -1 | 0% | 4% | x | u
Cc1cccc(NC(=S)N=Nc2c(O)n(CN3CCOCC3)c3ccccc23)c1C | 5.8µM* | 36 | 20% | 3% | u | 5.8µM*
CC(C)N1C(=O)c2ccccc2NC(=O)C1C(=O)NCc1cccc(C(F)(F)F)c1 (centres undefined) | u | 6 | x | x | x | u
COc1ccc(C(NC(=O)C2CCN(Cc3cc(OC)cc(OC)c3)CC2)c2ccccn2)cc1 (centres undefined) | -29% | -14 | x | x | x | 2%
CSc1ccc(CCNC(=O)C2CCCN(S(=O)(=O)N3CCOCC3)C2)cc1 (centres undefined) | -18% | 7 | 27% | -21% | 11% | -1%
COc1ccc(CN(C)CC(O)COc2ccc(C(=O)c3ccccc3)cc2)c(OC)c1OC (centres undefined) | 16µM* | -67* | 68% | u | -1% | u
CC1(c2ccccc2)NC(=O)N(CC(=O)Nc2ccc([N+](=O)[O-])cc2)C1=O (centres undefined) | u | -12 | 10% | -1% | 3% | 26µM*
c1ccc(-c2ncnc3ccccc23)cc1 | -21% | 0 | 9% | -5% | x | -21%
COC(=O)c1ccccc1NC(=O)c1nc(S(=O)(=O)Cc2ccccc2F)ncc1Cl | u | x | x | x | x | -11%
O=C(Nc1ccccc1)N1CC=C(c2ccc(F)cc2)CC1 | 13µM* | 0 | 5% | 0% | u | u
COc1ccc(OC)c(C(=O)Nc2c(O)ccc3ccccc23)c1 | 16µM* | u | 0% | -1% | x | 21µM*
COc1ccc(-c2cc(OC(=O)c3cccc(Cl)c3)c3c(C)oc(C)c3c(=O)c2)cc1 | u | x | x | x | x | 26µM*
O=C(COC(=O)CCN1C(=O)C2CC=CCC2C1=O)Nc1ccc([N+](=O)[O-])cc1 (centres undefined) | -8% | 2 | -2% | 11% | -6% | 2%
Cc1ccccc1OCc1nc2ccccc2c(=O)n1N | u | 32 | 1% | -3% | -4% | u
N[C@@H](C(=O)O)c1ccc(C(=O)O)c(C(=O)O)c1 | -14% | x | x | x | x | -7%
COc1cc(C2NC(=O)NC(C)=C2C(=O)OCC2CCCCC2)ccc1O (centres undefined) | u | -7 | 0% | -10% | -13% | 8%
CCCNC(=O)C1(C)CCCN(C(=O)c2ccccc2F)C1 (centres undefined) | 1% | 4 | x | x | x | 5%
CCN1/C(=C/c2ccc3cc(C)ccc3[n+]2CC)Sc2ccccc21 | 0.058µM* | -100* | 14% | -8% | u | 0.065µM*
